Measurements taken from PubChem BioAssay (Tox21).
Results filed as inconclusive are left out. Entries that show only a call come without a potency. Values without a mark were called inactive. Calls of active or inactive are those of the source. Unless noted, calls come from the whole dose curve.

Columns and labels:
[1] = qHTS assay to identify small molecule agonists of the vitamin D receptor (VDR) signaling pathway - cell viability counter screen (AID 743224; active = well fitted curve in the direction sought with a large enough effect in the repeat runs; an effect the other way counts as inactive or inconclusive; note: nearly all actives have a fitted effect of over 50% in size; note: potency is the fitted concentration of half-maximal effect)
How it was run: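 Counter screen for cytotoxicity: VDR-bla cells at 2,000 cells/well, 16 h compound exposure, then CellTiter-Glo luminescence after the beta-lactamase measurement.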

[2] = qHTS assay to identify small molecule antagonists of the vitamin D receptor (VDR) signaling pathway - cell viability counter screen (AID 743225; active = well fitted curve in the direction sought with a large enough effect in the repeat runs; an effect the other way counts as inactive or inconclusive; note: nearly all actives have a fitted effect of over 50% in size; note: potency is the fitted concentration of half-maximal effect)
How it was run: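 VDR-bla HEK 293T cells, 4 h pre-incubation at 37C, then compound plus 1-alpha,25-dihydroxyvitamin D3 (3 nM final) for 16 h. After the beta-lactamase FRET read, CellTiter-Glo was added to the same wells; luminescence after 30 min at room temperature.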

[3] = qHTS assay to identify small molecule agonists of the NFkB signaling pathway - cell viability counter screen (AID 1159515); note: series mostly up to about 61 µM; nearly all actives have a fitted effect of over 55% in size
How it was run: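 Counter screen run alongside the NFkB-bla agonist assay: ME-180 reporter cells exposed to compounds for 5 hr, then lysed with CellTiter-Glo in the same wells. Luminescence, read after 30 min, reflects viable cells.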

[4] = qHTS assay to identify small molecule agonists of the endoplasmic reticulum stress response signaling pathway (AID 1159516; active = well fitted activation curve with a large enough effect in the signal ratio in the repeat runs, not every such curve was filed as active; the % refers to the signal ratio)
How it was run: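 For this screen, HeLa cells stably carrying beta-lactamase under the ER stress response element received test compounds, positive controls or DMSO for 5 hr at 37 C; B/G FRET substrate was then added and dual-wavelength emission recorded.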

[5] = qHTS assay to identify small molecule agonists of the endoplasmic reticulum stress response signaling pathway - cell viability counter screen (AID 1159517); note: series mostly up to about 61 µM; nearly all actives have a fitted effect of over 50% in size
How it was run: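 In parallel with the ESRE reporter read, cytotoxicity was scored by CellTiter-Glo luminescence (30 min, room temperature) on HeLa ESRE-bla cells dosed for 5 hr.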

[6] = qHTS assay to identify small molecule antagonists of the retinoid-related orphan receptor gamma (ROR-gamma) signaling pathway - cell viability counter screen (AID 1159520; active = well fitted curve in the direction sought with a large enough effect in the repeat runs; an effect the other way counts as inactive or inconclusive; note: nearly all actives have a fitted effect of over 50% in size; note: potency is the fitted concentration of half-maximal effect)
How it was run: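 Tet-on ROR gamma CHO cells were given compounds for 2 hr, then doxycycline hyclate at 1 uM final, and incubated 16 hr at 37 C. Viability was measured as ATP content by CellTiter-Glo luminescence.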

[7] = target: Nuclear receptor ROR-gamma (Homo sapiens) (UniProt P51449); test: qHTS assay to identify small molecule antagonists of the retinoid-related orphan receptor gamma (ROR-gamma) signaling pathway (AID 1159521; active = well fitted curve in the direction sought with a large enough effect in the repeat runs; an effect the other way counts as inactive or inconclusive; note: nearly all actives have a fitted effect of over 50% in size; note: potency is the fitted concentration of half-maximal effect)
How it was run: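 Tet-on RORγ CHO cells carrying a ROR response element–luciferase reporter were pretreated with compounds for 2 h, then induced with 1 uM (final) doxycycline hyclate for 16 h at 37 C. Antagonism was read as decreased ONE-Glo luminescence.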

[8] = qHTS assay to identify small molecule agonists of the AP-1 signaling pathway - cell viability counter screen (AID 1159525); note: nearly all actives have a fitted effect of over 55% in size
How it was run: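 Same-well cytotoxicity counter screen of the Tox21 10K library in ME-180 cells. The readout is ATP-dependent luminescence after 5 h compound treatment. Data are normalised to DMSO and tetra n-octyl ammonium bromide controls.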

[9] = qHTS assay to identify small molecule agonists of the AP-1 signaling pathway (AID 1159526)
[10] = target: Retinoic acid receptor RXR-alpha (Homo sapiens) (UniProt P19793); test: qHTS assay to identify small molecule agonists of the RXR signaling pathway (AID 1159527); note: nearly all actives have a fitted effect of over 35% in size
Chain of Retinoic acid receptor RXR-alpha (Homo sapiens) (P19793 whole entry, looked up): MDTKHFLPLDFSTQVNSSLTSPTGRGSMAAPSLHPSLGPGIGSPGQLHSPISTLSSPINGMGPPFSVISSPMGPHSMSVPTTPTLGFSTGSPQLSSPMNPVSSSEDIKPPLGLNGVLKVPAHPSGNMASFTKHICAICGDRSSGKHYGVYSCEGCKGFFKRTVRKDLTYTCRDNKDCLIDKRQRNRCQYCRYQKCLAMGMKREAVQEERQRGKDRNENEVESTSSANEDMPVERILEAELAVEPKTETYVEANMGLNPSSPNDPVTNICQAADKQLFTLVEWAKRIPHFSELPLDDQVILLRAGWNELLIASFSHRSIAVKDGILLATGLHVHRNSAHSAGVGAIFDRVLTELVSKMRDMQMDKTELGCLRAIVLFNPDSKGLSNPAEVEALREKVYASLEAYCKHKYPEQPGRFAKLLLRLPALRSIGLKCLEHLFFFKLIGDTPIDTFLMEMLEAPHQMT
How it was run: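 GeneBLAzer RXR-alpha-UAS-bla HEK 293T cells in medium with 2% charcoal-stripped FBS, pre-incubated 5 hr at 37 C, then exposed to compounds 16 hr. Beta-lactamase reporter read by FRET substrate, 2 hr room temperature, 460/530 nm emission.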

Cl/C(=C\n1cncn1)c1ccc(Cl)cc1Cl
Potency [1]: inactive
Potency [2]: inactive
Potency [3]: inactive
Potency [4]: inactive
outcome [5]: inactive
Potency [6]: inactive
Potency [7]: inactive
Potency [8]: inactive

OCCC1CCCCN1 (stereo not drawn)
Potency [2]: inactive
Potency [3]: inactive
Potency [4]: inactive
outcome [5]: inactive
Potency [6]: inactive
Potency [8]: inactive
Potency [9]: inactive

CCC(C)N(C)C(=O)c1cc2ccccc2c(-c2ccccc2Cl)n1 (stereo not drawn)
Potency [1]: inactive
Potency [2]: inactive
Potency [3]: inactive
Potency [4]: inactive
outcome [5]: inactive
Potency [6]: inactive
Potency [8]: inactive
Potency [9]: inactive

Cc1ccccc1N=Nc1ccc(N=Nc2c(O)ccc3ccccc23)c(C)c1
Potency [2]: inactive
Potency [3]: inactive
Potency [4]: inactive
outcome [5]: inactive
Potency [6]: inactive
Potency [8]: inactive
Potency [9]: inactive

Nc1ccc(C(=O)Nc2ccccc2N)cc1
Potency [1]: inactive
Potency [2]: inactive
Potency [3]: inactive
Potency [4]: inactive
outcome [5]: inactive
Potency [6]: inactive
Potency [8]: inactive
Potency [9]: inactive

Cc1cc(O)ccc1N
Potency [2]: inactive
Potency [3]: inactive
Potency [4]: inactive
outcome [5]: inactive
Potency [6]: 54.8 µM (active)
Potency [7]: 24.5 µM (active)
Potency [8]: inactive

CC(C)CCCCCCOC(=O)c1ccc(C(=O)OCCCCCCC(C)C)c(C(=O)OCCCCCCC(C)C)c1
Potency [2]: inactive
Potency [3]: inactive
Potency [4]: inactive
outcome [5]: inactive
Potency [6]: inactive
Potency [8]: inactive
Potency [9]: inactive

CCCCCCCCCO
Potency [1]: inactive
Potency [2]: inactive
Potency [3]: inactive
Potency [4]: inactive
outcome [5]: inactive
Potency [6]: inactive
Potency [7]: inactive
Potency [8]: inactive

O=[N+]([O-])c1cc[n+]([O-])cc1
Potency [2]: inactive
Potency [3]: inactive
Potency [4]: inactive
outcome [5]: inactive
Potency [6]: inactive
Potency [7]: 9.69 µM (active)
Potency [8]: inactive

Cn1c(N)nc2nc[nH]c2c1=O
Potency [2]: inactive
Potency [3]: inactive
Potency [4]: inactive
outcome [5]: inactive
Potency [6]: inactive
Potency [7]: 27 µM (active)
Potency [8]: inactive

CC(Cc1cccc(C(F)(F)F)c1)NCCOC(=O)c1ccccc1 (stereo not drawn)
Potency [1]: 23.7 µM (active)
Potency [2]: 16.9 µM (active)
Potency [3]: inactive
Potency [4]: inactive
outcome [5]: inactive
Potency [6]: inactive
Potency [7]: inactive
Potency [8]: inactive

CC1=CCC(C(C)C)C=C1 (stereo not drawn)
Potency [1]: inactive
Potency [2]: inactive
Potency [3]: inactive
Potency [4]: inactive
outcome [5]: inactive
Potency [6]: inactive
Potency [8]: inactive
Potency [9]: inactive
Potency [10]: inactive

Cc1cccc(Oc2ccccc2)c1
Potency [2]: inactive
Potency [3]: inactive
outcome [5]: inactive
Potency [6]: inactive
Potency [7]: inactive
Potency [8]: inactive
Potency [9]: inactive

Cc1ccc(C(N)=O)cc1N
Potency [1]: inactive
Potency [2]: inactive
Potency [3]: inactive
outcome [5]: inactive
Potency [6]: inactive
Potency [7]: inactive
Potency [8]: inactive
Potency [9]: inactive

CCCc1ccccc1
Potency [1]: inactive
Potency [2]: inactive
Potency [3]: inactive
outcome [5]: inactive
Potency [6]: inactive
Potency [7]: inactive
Potency [8]: inactive
Potency [9]: inactive

CC(C)CC=O
Potency [1]: inactive
Potency [3]: inactive
outcome [5]: inactive
Potency [6]: inactive
Potency [7]: inactive
Potency [8]: inactive
Potency [9]: inactive

C=CC(=O)OCCOC(=O)CCC(=O)O
Potency [1]: inactive
Potency [2]: inactive
Potency [3]: inactive
Potency [4]: inactive
outcome [5]: inactive
Potency [6]: inactive
Potency [8]: inactive
Potency [10]: inactive

O=C1[C@H](CC[C@H](O)c2ccc(F)cc2)[C@@H](c2ccc(O)cc2)N1c1ccc(F)cc1
Potency [1]: inactive
Potency [2]: inactive
Potency [3]: inactive
outcome [5]: inactive
Potency [6]: inactive
Potency [7]: inactive
Potency [8]: inactive
Potency [9]: inactive

CCN(CC)CCc1nc(-c2ccccc2)no1
Potency [1]: inactive
Potency [3]: inactive
outcome [5]: inactive
Potency [6]: inactive
Potency [7]: inactive
Potency [8]: inactive
Potency [9]: inactive

CC(C(=O)O)c1ccc(-c2ccccc2)c(F)c1 (stereo not drawn)
Potency [1]: inactive
Potency [2]: inactive
Potency [3]: inactive
outcome [5]: inactive
Potency [6]: inactive
Potency [7]: inactive
Potency [8]: inactive
Potency [9]: inactive

CCCOc1ccc2nc(NC(=O)OC)[nH]c2c1
Potency [1]: inactive
Potency [2]: inactive
Potency [3]: inactive
Potency [4]: inactive
outcome [5]: inactive
Potency [6]: inactive
Potency [8]: inactive

C=CCCCCCC
Potency [2]: inactive
Potency [3]: inactive
Potency [4]: inactive
outcome [5]: inactive
Potency [6]: inactive
Potency [8]: inactive

Cc1occc1S
Potency [1]: inactive
Potency [2]: inactive
Potency [3]: inactive
outcome [5]: inactive
Potency [6]: inactive
Potency [7]: inactive
Potency [8]: inactive

CCCCCCOC(=O)CCC
Potency [2]: inactive
Potency [3]: inactive
Potency [4]: inactive
outcome [5]: inactive
Potency [6]: inactive
Potency [8]: inactive
Potency [10]: inactive

CCN1CCC[C@H]1CNC(=O)c1c(OC)ccc(Br)c1OC
Potency [1]: inactive
Potency [3]: inactive
outcome [5]: inactive
Potency [6]: inactive
Potency [7]: inactive
Potency [8]: inactive
Potency [9]: inactive

Nc1nc(CC(=O)O)cs1
Potency [2]: inactive
Potency [3]: inactive
outcome [5]: inactive
Potency [6]: inactive
Potency [7]: inactive
Potency [8]: inactive
Potency [9]: inactive
